Many of the other results were omitted from the sample, so hits are more common in it than they were.
Cycloheximide cs: Cycloheximide Counterscreen for Small Molecule Inhibitors of Shiga Toxin. max response, %. 300,000 tested, 12% active. cell reporter, cycloheximide protein synthesis inhibition counterscreen; in the data active = max response mostly above about 13%, no sharp cut-off; inactive = mostly below about 14%; note: read at 38.3 µM for the half of the compounds with a filed dose; 0% is about no effect
FBPA Giardia inh: qHTS Assay for Inhibitors of Fructose-1,6-bisphosphate Aldolase from Giardia Lamblia | Potency, µM (titrated, usually from 59.6 µM), inactives show at the highest dose activity, negative = inhibition, usual class: inhibitors | A8B2U2 | AID 2451, 2010 | 290,000 tested, 0.71% active | purified Giardia FBPA; note: potency is the fitted concentration of half-maximal effect; % is set by controls: 0 for no effect and ±100 for the full control effect; nearly all actives have a fitted effect of over 55% in size
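40 nM FBPA preincubated 10 min at RT with compound (up to 57.5 uM final), then substrate plus GAPDH/TPI/NAD/arsenate coupling and diaphorase/resazurin added. Fluorescence read after 20 min at RT, 525/598 nm.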
Shiga toxin inh: A qHTS for Small Molecule Inhibitors of Shiga Toxin; 290,000 tested, 9.2% active; inhibition, % at 38.7 µM; Vero cells, Shiga toxin protein synthesis inhibition reporter; in the data active = inhibition mostly above about 28%, no sharp cut-off; inactive = mostly below about 43%; note: 0% is about no effect
TbPYK inhibitor: qHTS of Trypanosoma Brucei Inhibitors. pyruvate kinase (Trypanosoma brucei), Q57TT1. Potency, µM (highest dose often 76.8 µM), for the others: at the highest dose activity, negative = inhibition, most hits filed as inhibitors. AID 624173, 2012. 410,000 tested, 0.12% active. TbPYK enzyme, Kinase-Glo Plus ATP luminescence, 45 min; note: potency is the fitted concentration of half-maximal effect; % is set by controls: 0 for no effect and ±100 for the full control effect; nearly all actives have a fitted effect of over 50% in size
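Luminescence from Kinase-Glo Plus, added after a 45-minute room-temperature reaction, served as the end-point read-out. The enzyme and substrate were preincubated with compound before ADP (130 uM final) initiated turnover. Concentration-effect curves came from normalized qHTS data.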
LmPK inh: qHTS Assay for Inhibitors of Leishmania Mexicana Pyruvate Kinase (LmPK) | Q27686 | purified LmPK, Kinase-Glo ATP luminescence, 1 h | Potency, µM (series often up to 57.5 µM), without a hit: at the highest dose activity change, negative = inhibition, hits mostly inhibitors | 290,000 tested, 0.37% active | AID 1721, 2009; note: potency is the fitted concentration of half-maximal effect; % is set by controls: 0 for no effect and ±100 for the full control effect
Target sequence (Q27686 whole entry, looked up): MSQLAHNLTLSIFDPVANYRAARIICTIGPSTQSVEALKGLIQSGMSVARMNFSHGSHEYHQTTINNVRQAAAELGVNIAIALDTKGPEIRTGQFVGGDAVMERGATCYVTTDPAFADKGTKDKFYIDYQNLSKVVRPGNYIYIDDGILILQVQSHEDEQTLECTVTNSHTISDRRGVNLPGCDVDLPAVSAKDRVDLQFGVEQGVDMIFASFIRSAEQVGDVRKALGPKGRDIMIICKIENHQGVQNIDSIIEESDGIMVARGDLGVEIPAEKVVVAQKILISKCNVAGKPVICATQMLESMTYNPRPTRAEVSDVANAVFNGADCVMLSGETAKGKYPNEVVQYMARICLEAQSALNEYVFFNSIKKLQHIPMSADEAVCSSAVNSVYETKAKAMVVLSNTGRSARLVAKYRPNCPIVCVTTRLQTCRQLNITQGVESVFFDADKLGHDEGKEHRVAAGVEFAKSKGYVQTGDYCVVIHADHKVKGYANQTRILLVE
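qHTS format; LmPK 0.1 nM; substrates PEP 0.5 mM and ADP 0.1 mM. One-hour room-temperature incubation, then coupled luciferase luminescence; 0.5 nM enzyme wells mark activation.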
Sm TGR inh: qHTS Assay for the Inhibitors of Schistosoma Mansoni Peroxiredoxins | Schistosoma mansoni thioredoxin glutathione reductase (TGR), Q962Y6 | purified TGR, DTNB reduction, TNB absorbance 405 nm | Potency, µM (doses to about 114 µM), for the others: at the highest dose activity change, negative = inhibition, hits mostly inhibitors | 360,000 tested, 3% active | AID 485364, 2010; note: potency is the fitted concentration of half-maximal effect; % is set by controls: 0 for no effect and ±100 for the full control effect; nearly all actives have a fitted effect of over 60% in size
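First, TGR (20 nM dispensed) and NADPH were mixed with compound. Second, a 15 min room-temperature incubation followed. Third, further NADPH and then DTNB were added to start the reaction. Finally, TNB absorbance was monitored kinetically.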
An asterisk follows results filed as active; [ ] = another dose, or the depositor's remark. Unless noted, calls come from the whole dose curve; as a rule, active = well fitted curve in the direction sought with a large enough effect; inconclusive = small, poorly fitted or top-dose-only effect, or another doubt; inactive = no such curve, though single readings can be large; an effect the other way counts as inactive or inconclusive.

For COc1ccccc1OCCNC(=O)c1cc(SC)ccc1Cl the results were Cycloheximide cs -2.5, FBPA Giardia inh 0.5%, Shiga toxin inh -9.2, TbPYK inhibitor 0.3%, LmPK inh 2.1% and Sm TGR inh 4.0%.
Cc1ccc(-n2ccnc(NCCc3ccc(S(N)(=O)=O)cc3)c2=O)c(C)c1 was read as TbPYK inhibitor -6.4% and Sm TGR inh 2.0%.
For COc1ccccc1-n1cnc2sc(-c3ccccc3)cc2c1=O the results were Cycloheximide cs 25.4, FBPA Giardia inh -0.7%, Shiga toxin inh 71.2, TbPYK inhibitor 4.5%, LmPK inh -2.5% and Sm TGR inh 14.4%.
`Cc1ccc(-c2cc(-c3ccccc3)nc(NN)n2)cc1` gave Cycloheximide cs -1.9, FBPA Giardia inh -15.9%, Shiga toxin inh -2.8, TbPYK inhibitor -6.9%, LmPK inh 0.2% and Sm TGR inh -5.1%.
Oc1ccc(/C=C/c2cc(O)cc(O)c2)cc1 was read as Cycloheximide cs 25.6*, FBPA Giardia inh 1.6%, Shiga toxin inh 20.3*, TbPYK inhibitor -24.4%, LmPK inh inconclusive and Sm TGR inh 5.7%.
`Cc1ccc(NCc2ccc(O)c3ncccc23)cc1C` gave Cycloheximide cs 35.5*, FBPA Giardia inh -5.6%, Shiga toxin inh 53.9*, TbPYK inhibitor -5.7%, LmPK inh -18.4% and Sm TGR inh -1.7%.
For O=C(c1ccc(Cl)cc1)N(Cc1ccco1)C1CCS(=O)(=O)C1 (configuration not stated) the results were Cycloheximide cs -4.0, FBPA Giardia inh 15.9%, Shiga toxin inh -5.7, TbPYK inhibitor -0.6%, LmPK inh -2.6% and Sm TGR inh 0.3%.
Screening O=C(Nc1ccc2c(c1)CCC2)c1ccc(Cl)nc1 returned Cycloheximide cs 59.0*, FBPA Giardia inh -27.6%, Shiga toxin inh 64.2*, TbPYK inhibitor -4.6%, LmPK inh -2.1% and Sm TGR inh 6.2%.
For COc1ccc(/C=C/c2nc(C#N)c(N3CCC(C)CC3)o2)cc1OC the results were TbPYK inhibitor 1.3% and Sm TGR inh -1.1%.
`Cc1nc2sc3c(c2c(=O)n1NC(=O)CCBr)CCCC3` gave Cycloheximide cs 11.3, FBPA Giardia inh 5.7%, Shiga toxin inh 0.8, TbPYK inhibitor -15.8%, LmPK inh 1.8% and Sm TGR inh 39.8µM*.
Screening COc1cccc(CNc2cc(C)nc3nc(-c4ccc(C)cc4)nn23)c1 returned TbPYK inhibitor 3.4% and Sm TGR inh inconclusive.
CCOc1ccc(C(=O)NCC(c2ccco2)S(=O)(=O)c2cccs2)cc1 (configuration not stated) was read as TbPYK inhibitor -1.3% and Sm TGR inh 5.62µM*.
`Cc1cc(C)n(CC(=O)NNC(=O)c2ccc(NC(=O)CC#N)cc2)n1` gave TbPYK inhibitor 2.6% and Sm TGR inh -6.8%.
Screening NC(=O)c1ccc(NCCc2ccccc2)c([N+](=O)[O-])c1 returned Cycloheximide cs 15.5*, FBPA Giardia inh -10.7%, Shiga toxin inh 9.7, TbPYK inhibitor -5.2%, LmPK inh 1.0% and Sm TGR inh 7.3%.
`CC(=O)c1ccc(NC(=S)NNC(=O)c2ccncc2)cc1` gave Cycloheximide cs 15.9*, FBPA Giardia inh 3.4%, Shiga toxin inh 17.8, TbPYK inhibitor -30.1%, LmPK inh -7.1% and Sm TGR inh 1.6%.
`CC(=O)c1ccc(NC(=O)CN(C)S(=O)(=O)c2cc3c(cc2Cl)NC(=O)CO3)cc1` gave TbPYK inhibitor -1.7% and Sm TGR inh 0.9%.
`O=C(NCCc1ccccc1)c1cnc2n(c1=O)CCS2` gave Cycloheximide cs 34.4*, FBPA Giardia inh 2.2%, Shiga toxin inh 110.9*, TbPYK inhibitor 2.6%, LmPK inh 5.9%[11.5 µM] and Sm TGR inh 2.9%.
For Cc1cccc(NC(=O)CC2NCCNC2=O)c1 (configuration not stated) the results were Cycloheximide cs 24.1*, FBPA Giardia inh 9.3%, Shiga toxin inh 38.6, TbPYK inhibitor -0.4%, LmPK inh 2.9% and Sm TGR inh -1.3%.
O=c1[nH]c(=O)n(Cc2ccco2)c(O)c1C=NCc1ccco1 was read as Cycloheximide cs -1.6, FBPA Giardia inh -14.1%, Shiga toxin inh -3.2, TbPYK inhibitor inconclusive, LmPK inh 19.9% and Sm TGR inh 25.1µM*.
O=C(C1CCCN(Cc2cccnc2)C1)N1CCCCC1 (configuration not stated) was read as Cycloheximide cs 21.7*, FBPA Giardia inh inconclusive, Shiga toxin inh -13.4, TbPYK inhibitor -18.5%, LmPK inh -7.2% and Sm TGR inh 4.8%.
Screening COc1ccc(N/N=C(/N=Nc2nc(C)cc(=O)[nH]2)c2ccccc2)cc1 returned Cycloheximide cs 61.8*, FBPA Giardia inh -19.7%, Shiga toxin inh 90.8*, TbPYK inhibitor -5.0%, LmPK inh -23.2% and Sm TGR inh -7.8%.
`CCNC(=S)N/N=C(\C)c1ccc2c(c1)OCCO2` gave Cycloheximide cs -2.6, FBPA Giardia inh -12.3%, Shiga toxin inh 48.8*, TbPYK inhibitor -14.6%, LmPK inh 0.6% and Sm TGR inh -25.7%.
Cc1c(Cl)cccc1NC(=O)N1CCN(Cc2cc(=O)n3nc(-c4ccccc4F)sc3n2)CC1 was read as TbPYK inhibitor -3.3% and Sm TGR inh -0.2%.
For COc1ccc(C(=O)Nc2cc(C)on2)cc1 the results were Cycloheximide cs 27.0*, FBPA Giardia inh 1.8%, Shiga toxin inh 46.9, TbPYK inhibitor -0.2%, LmPK inh -13.5% and Sm TGR inh 0.0%.
Screening COc1ccc(C)cc1NC(=O)C1COc2ccccc2O1 (configuration not stated) returned Cycloheximide cs 37.6*, FBPA Giardia inh -0.6%, Shiga toxin inh 103.4*, TbPYK inhibitor 5.2%, LmPK inh 0.2% and Sm TGR inh -0.1%.
For O=C1C(CN2CCCC2)CCCC1CN1CCCC1 (configuration not stated) the results were TbPYK inhibitor -22.1%.
Screening COCCN(Cc1cc2cc(C)cc(C)c2nc1Cl)C(=O)Nc1ccccc1 returned Cycloheximide cs 16.1*, FBPA Giardia inh 7.8%, Shiga toxin inh -13.4, TbPYK inhibitor -3.3%, LmPK inh -0.8% and Sm TGR inh 7.9%.
